Reference: PubChem BioAssay AID1159580 (chemical genetic matrix, 2015)
Several values for one entry are separate records, joined by “and”; a condition that tells them apart may be missing. Identical values can stand only once. Out of some 5,500 compounds screened, about 2,000 (36%) were called active. Inconclusive results (about 18%) are left out. The list shows a part of the results. Unmarked numbers belong to inactive results. Rule as the data show it: active = normalized growth mostly below about 0.91 (no sharp cut-off); inconclusive = no clear call, values can overlap the other calls; inactive = mostly above about 0.92.

Test: chemical genetic growth profiling, strain panel (AID 1159580);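 also: tested at 20 µM; growth read once vehicle control cultures reached saturation at 30 °C; 1 = growth at the plate median or of vehicle wells; lower values mean less growth of the strain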
Details: S. cerevisiae deletion strains, growth OD

Which normalized growth (locus YAL021C, strain ccr4, active compounds read low) does the source give for Cc1cc(O)c(C=O)c2c1C(=O)Oc1c(COC(=O)/C=C/C(=O)O)c(O)c(C(=O)O)c(C)c1O2 here?
The normalized growth was 0.915.

What about the normalized growth (locus YAL026C, strain drs2, active compounds read low) of the same compound?
Its normalized growth is 0.841 (active).

And the normalized growth (locus YAL030W, strain snc1, active compounds read low)?
The normalized growth was 0.96.

What about the normalized growth (locus YBL061C, strain skt5, active compounds read low) of the same compound?
The normalized growth was 0.96.

What about the normalized growth (locus YBR009C, strain hhf1, active compounds read low) of the same compound?
The normalized growth was 0.937.

And the normalized growth (locus YBR021W, strain FUR4, active compounds read low)?
Its normalized growth is 1.06.

And the normalized growth (locus YBR023C, strain chs3, active compounds read low)?
The normalized growth was 0.967.

What about the normalized growth (locus YBR171W, strain sec66, active compounds read low) of the same compound?
The normalized growth was 0.983.

And the normalized growth (locus YBR229C, strain ROT2, active compounds read low)?
The normalized growth was 0.988.

And the normalized growth (locus YBR231C, strain swc5, active compounds read low)?
The normalized growth was 0.885 (active).

What about the normalized growth (locus YBR279W, strain paf1, active compounds read low) of the same compound?
Its normalized growth is 0.933.

What about the normalized growth (locus YCL011C, strain gbp2, active compounds read low) of the same compound?
The normalized growth was 0.974.

What about the normalized growth (locus YCL016C, strain dcc1, active compounds read low) of the same compound?
Its normalized growth is 0.992.

And the normalized growth (locus YCL029C, strain bik1, active compounds read low)?
Its normalized growth is 0.98.

And the normalized growth (locus YCL061C, strain MRC1, active compounds read low)?
Its normalized growth is 0.912 (active).

What about the normalized growth (locus YCL069W, strain vba3, active compounds read low) of the same compound?
Its normalized growth is 0.973.

What about the normalized growth (locus YCR088W, strain abp1, active compounds read low) of the same compound?
Its normalized growth is 1.02.

What about the normalized growth (locus YDL005C, strain med2, active compounds read low) of the same compound?
Its normalized growth is 1.02.

What about the normalized growth (locus YDL035C, strain GPR1, active compounds read low) of the same compound?
Its normalized growth is 0.929.

And the normalized growth (locus YDL040C, strain nat1, active compounds read low)?
Its normalized growth is 1.

And the normalized growth (locus YDL074C, strain BRE1, active compounds read low)?
Its normalized growth is 0.936.

And the normalized growth (locus YDL101C, strain DUN1, active compounds read low)?
Its normalized growth is 0.959.

And the normalized growth (locus YDL185W, strain tfp1, active compounds read low)?
The normalized growth was 0.919.

What about the normalized growth (locus YDL192W, strain arf1, active compounds read low) of the same compound?
Its normalized growth is 0.95.

And the normalized growth (locus YDR001C, strain nth1, active compounds read low)?
Its normalized growth is 0.998.

What about the normalized growth (locus YDR069C, strain doa4, active compounds read low) of the same compound?
The normalized growth was 0.883 (active).

And the normalized growth (locus YDR101C, strain arx1, active compounds read low)?
The normalized growth was 0.977.

What about the normalized growth (locus YDR137W, strain rgp1, active compounds read low) of the same compound?
The normalized growth was 1.04.

What about the normalized growth (locus YDR150W, strain NUM1, active compounds read low) of the same compound?
Its normalized growth is 0.951.

What about the normalized growth (locus YDR159W, strain sac3, active compounds read low) of the same compound?
The normalized growth was 0.981.

What about the normalized growth (locus YDR162C, strain NBP2, active compounds read low) of the same compound?
Its normalized growth is 0.808 (active).

What about the normalized growth (locus YDR195W, strain ref2) of the same compound?
Its normalized growth is 1.1.

What about the normalized growth (locus YDR297W, strain sur2, active compounds read low) of the same compound?
Its normalized growth is 0.957.

What about the normalized growth (locus YDR318W, strain mcm21, active compounds read low) of the same compound?
Its normalized growth is 0.991.

What about the normalized growth (locus YDR334W, strain swr1, active compounds read low) of the same compound?
The normalized growth was 0.891 (active).

What about the normalized growth (locus YDR335W, strain msn5, active compounds read low) of the same compound?
Its normalized growth is 0.943.

And the normalized growth (locus YDR388W, active compounds read low)?
Its normalized growth is 0.992.

What about the normalized growth (locus YDR392W, strain spt3, active compounds read low) of the same compound?
Its normalized growth is 0.813.

What about the normalized growth (locus YDR502C, strain sam2, active compounds read low) of the same compound?
The normalized growth was 0.96.

What about the normalized growth (locus YEL003W, strain gim4, active compounds read low) of the same compound?
Its normalized growth is 0.977.

And the normalized growth (locus YEL037C, strain rad23, active compounds read low)?
Its normalized growth is 0.939.

And the normalized growth (locus YEL061C, strain CIN8 (second series), active compounds read low)?
The normalized growth was 0.993.

And the normalized growth (locus YEL061C, strain CIN8, active compounds read low)?
Its normalized growth is 0.97.

What about the normalized growth (locus YER015W, strain faa2, active compounds read low) of the same compound?
The normalized growth was 0.874 (active).

What about the normalized growth (locus YER016W, strain bim1, active compounds read low) of the same compound?
The normalized growth was 1.03.

And the normalized growth (locus YER110C, active compounds read low)?
The normalized growth was 0.981.

And the normalized growth (locus YER111C, strain swi4, active compounds read low)?
The normalized growth was 0.906 (active).

And the normalized growth (locus YER155C, strain BEM2 (second series), active compounds read low)?
The normalized growth was 1.01.

And the normalized growth (locus YER155C, strain BEM2, active compounds read low)?
Its normalized growth is 1.

What about the normalized growth (locus YER167W, strain BCK2, active compounds read low) of the same compound?
Its normalized growth is 1.01.

What about the normalized growth (locus YFR010W, strain ubp6, active compounds read low) of the same compound?
Its normalized growth is 0.873 (active).

And the normalized growth (locus YGL078C, strain dbp3, active compounds read low)?
Its normalized growth is 0.969.

And the normalized growth (locus YGL086W, strain mad1, active compounds read low)?
The normalized growth was 0.971.

What about the normalized growth (locus YGL167C, strain pmr1, active compounds read low) of the same compound?
The normalized growth was 0.993.

And the normalized growth (locus YGL173C, strain kem1, active compounds read low)?
Its normalized growth is 0.856 (active).

And the normalized growth (locus YGL227W, strain vid30, active compounds read low)?
Its normalized growth is 1.02.

And the normalized growth (locus YGL240W, strain doc1, active compounds read low)?
The normalized growth was 1.06.

And the normalized growth (locus YGL248W, strain PDE1, active compounds read low)?
Its normalized growth is 0.947.

And the normalized growth (locus YGL253W, strain hxk2, active compounds read low)?
Its normalized growth is 0.787 (active).

What about the normalized growth (locus YGR135W, strain pre9, active compounds read low) of the same compound?
Its normalized growth is 0.958.

And the normalized growth (locus YGR229C, strain SMI1, active compounds read low)?
Its normalized growth is 0.734 (active).

And the normalized growth (locus YGR252W, strain gcn5, active compounds read low)?
The normalized growth was 1.12.

What about the normalized growth (locus YHR013C, strain ard1, active compounds read low) of the same compound?
Its normalized growth is 0.877.

And the normalized growth (locus YHR027C, strain rpn1, active compounds read low)?
The normalized growth was 0.761 (active).

What about the normalized growth (locus YHR030C, strain SLT2, active compounds read low) of the same compound?
Its normalized growth is 0.973 and 0.971.

What about the normalized growth (locus YHR079C, strain IRE1 (second series), active compounds read low) of the same compound?
Its normalized growth is 0.994.

And the normalized growth (locus YHR079C, strain IRE1, active compounds read low)?
The normalized growth was 0.985.

What about the normalized growth (locus YHR094C, strain hxt1, active compounds read low) of the same compound?
The normalized growth was 0.994.

And the normalized growth (locus YHR129C, strain ARP1, active compounds read low)?
The normalized growth was 0.937.

What about the normalized growth (locus YHR142W, strain chs7, active compounds read low) of the same compound?
The normalized growth was 0.852 (active).

And the normalized growth (locus YHR200W, strain rpn10, active compounds read low)?
Its normalized growth is 0.976.

What about the normalized growth (locus YIL066C, strain RNR3, active compounds read low) of the same compound?
The normalized growth was 0.896.

What about the normalized growth (locus YIL073C, strain SPO22, active compounds read low) of the same compound?
Its normalized growth is 0.898.

And the normalized growth (locus YIL125W, strain kgd1, active compounds read low)?
Its normalized growth is 0.969.

What about the normalized growth (locus YIR030C, strain dcg1, active compounds read low) of the same compound?
The normalized growth was 0.993.

And the normalized growth (locus YJL092W, strain hpr5, active compounds read low)?
The normalized growth was 0.952.

And the normalized growth (locus YJL095W, strain BCK1 (second series), active compounds read low)?
The normalized growth was 0.961.

And the normalized growth (locus YJL095W, strain BCK1, active compounds read low)?
Its normalized growth is 0.904 and 0.959.

And the normalized growth (locus YJL115W, strain asf1, active compounds read low)?
The normalized growth was 1.

What about the normalized growth (locus YJL129C, strain trk1, active compounds read low) of the same compound?
Its normalized growth is 1.08.

And the normalized growth (locus YJL134W, strain LCB3, active compounds read low)?
Its normalized growth is 0.978.

What about the normalized growth (locus YJL154C, strain vps35, active compounds read low) of the same compound?
The normalized growth was 0.992.

And the normalized growth (locus YJL164C, strain tpk1, active compounds read low)?
Its normalized growth is 0.935.

And the normalized growth (locus YJL166W, strain qcr8, active compounds read low)?
Its normalized growth is 0.947.

What about the normalized growth (locus YJL168C, strain set2, active compounds read low) of the same compound?
Its normalized growth is 0.974.

And the normalized growth (locus YJL187C, strain SWE1 (second series), active compounds read low)?
The normalized growth was 0.879.
